Consider 61 compounds from PubChem BioAssay AID504444 (National Center for Advancing Translational Sciences (NCATS), 2011).

Structures are written as SMILES. In all, about 360,000 compounds went through this assay and about 7,500 (2.1%) were called active. Where a call stands in place of a potency, no number is given. Inconclusive results (about 20%) are left out. Calls follow the shape of the dose curve; as a rule, active = well fitted inhibition curve with a large enough effect; inconclusive = small, poorly fitted or top-dose-only effect, or effect the other way; inactive = flat fitted curve, though single readings scatter. Only a selection was taken, and actives are over-represented in it overall.
Potency is read from the fitted curve at half-maximal effect.

The experiment in a line: Nrf2 qHTS screen for inhibitors. Also: nearly all actives have a fitted effect of over 60% in size. To be noted: A549 ARE-Fluc reporter, luciferase luminescence, 18-24 h; series mostly up to 46 µM. In a few lines: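 Nrf2 activity is the BugLite luminescence, read 15 min after reagent at room temperature, following CellTiter-Fluor cytotoxicity readout (30 min, 37C). Compound titrations were applied for 18-24 h to 5000 A549 ARE_Fluc cells/well in 5% FBS OPTI-MEM.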
For the compound `CN[C@H](C(=O)NC[C@H]1O[C@@H](n2cnc3c(N)ncnc32)[C@H](O)[C@@H]1O)[C@@H](C)OCc1ccccc1`, the Potency result was “inactive”.
As to `CCn1cc(C(=O)NCc2ccc(C)cc2)c(=O)c2cc(S(=O)(=O)N3CCc4ccccc4C3)ccc21`, the Potency result was “inactive”.
Then `CCOc1ccccc1N(CC)C(=O)c1cc2ccc3cccnc3c2[nH]1`, with “inactive”; and `CCOc1ccc(C(=O)/C=C/c2cn(CC(O)CN3CCCCCC3)c3ccccc23)cc1` (stereo unspecified), with “inactive”; and `COCCCNC(=O)/C=C/c1ccc(OCc2c(F)cccc2Cl)cc1`, with “inactive”.
Then `O=C1NC[C@@H](c2ccccc2)OC(=O)[C@H](Cc2ccc(F)cc2)CC/C=C/C[C@H]1CC(=O)N(CCO)Cc1ccccc1`, with “inactive”; and `O=C(COc1ccc(Cl)cc1)Nc1ccc(-c2nc3cc(Cl)ccc3o2)c(O)c1`, with “inactive”; and `COc1ccccc1N(CCOc1ccccc1)S(=O)(=O)c1ccccc1`, with “inactive”.
For the compound `C=CCC1(CC=C)CCCN1C(=O)c1cc(COc2ccc(-n3cncn3)cc2)on1`, the Potency is 8.2 µM (active).
For `CN1C(c2ccc(F)cc2)=CS/C1=C(/C#N)c1nnc2n1-c1ccccc1SC2` the value was “inactive”; for `CC1CCCCC1NCC(=O)Nc1ccccc1C(=O)Nc1ccccc1` (stereo unspecified), “inactive”.
Then `Cc1cccc(N2CCN(C(=O)CCS(=O)(=O)c3ccc4c(c3)NC(=O)C(C)S4)CC2)c1C` (stereo unspecified), with 2.59 µM (active); and `O=C(CCCCn1c(=O)c2ccccc2n(CC(=O)Nc2cccc(C(F)(F)F)c2)c1=O)NCc1ccc2c(c1)OCO2`, with “inactive”; and `O=C(CNS(=O)(=O)c1ccccc1)N1CCN(C(=O)c2ccco2)CC1`, with “inactive”.
As for `COc1ccc(C(=O)NCc2ccc(Cl)cc2)cc1S(=O)(=O)N1CCCC1`, the Potency entry was “inactive”.
`COc1ccc(C(CNC(=O)c2ccc(S(=O)(=O)Nc3ccccc3C)cc2)N2CCOCC2)cc1` (stereo unspecified): the Potency result was “inactive”.
Then `CCOC(=O)c1c(C)oc2nc(C)nc(N(CC(C)C)CC(C)C)c12`, with “inactive”.
Then `O=C(NCC1CCCCC1)NCC1CCCCC1`, with “inactive”; and `COc1ccc(C(=O)Oc2cc(/C=N/NS(=O)(=O)c3ccc(C)cc3)ccc2OC)cc1`, with 16.4 µM (active).
`COc1ccc(CNC(=O)CSCc2nc(-c3ccccc3F)oc2C)cc1`: the Potency entry is “inactive”.
For `Cc1cc(C)cc(NS(=O)(=O)c2ccc(Oc3ncc(C(F)(F)F)cc3Cl)cc2)c1`, the Potency was 4.11 µM (active).
For the compound `Cc1c(CN2CC[C@@H](N3CCN(c4ccccn4)CC3)[C@H](O)C2)[nH]c2ccc(F)cc12`, the Potency result was “inactive”.
For `CCCCNC(=O)CSc1nc2ccc(NC(=O)CSc3nnc(COc4ccccc4C)n3C)cc2s1` the value was “inactive”.
Then `CN(C)c1nc(N)nc(Cn2nnc(-c3ccc(C(F)(F)F)cc3)n2)n1`, with “inactive”; and `Cc1ccc2nc(/C(C#N)=C/c3ccccc3F)[nH]c2c1`, with “inactive”; and `CCC(=O)Nc1c(S(=O)(=O)c2ccccc2)c2nc3ccccc3nc2n1Cc1ccccc1`, with 14.6 µM (active).
Consider `Cc1cc(C(=O)NC2CC(C)(C)Cc3c2cnn3-c2ccccc2)n[nH]1` (stereo unspecified), for which the Potency entry is “inactive”.
For the compound `C(=N\N1CCN(c2ccccn2)CC1)/C1=C(N2CCOCC2)C(=C/c2ccccc2)/CC1`, the Potency entry was “inactive”.
For `O=C1C=CC(=O)N1c1ccc(N2CCCCC2)cc1` the value was 25.9 µM (active); for `O=C(c1ccc(Cl)c(S(=O)(=O)N2CCCCCC2)c1)N1CCN(c2ccc(O)cc2)CC1`, 23.1 µM (active); for `Cc1c(Cl)cccc1NC(=O)CCS(=O)(=O)c1ccc2c(c1)oc(=O)n2C`, “inactive”.
For `Cc1ccc(S(=O)(=O)N2CCN(C(=O)c3cccs3)CC2)cc1` the value was “inactive”; for `CNC(=O)N1c2ccccc2C=Cc2ccccc21`, “inactive”.
Then `COc1ccc(CCNC(=O)c2nnc(CS(=O)(=O)c3ccccc3)o2)cc1OC`, with “inactive”; and `O=C(Nc1ccc(S(=O)(=O)Nc2nccs2)cc1)c1cccc(S(=O)(=O)N2CCOCC2)c1`, with “inactive”.
Regarding `O=C(CC1Sc2ccccc2NC1=O)NNc1ccc(Cl)c(Cl)c1` (stereo unspecified), the Potency entry was “inactive”.
For `CCOc1ccc(CNC(=O)C2CCN(c3nnc(-n4cccc4CNc4ccc(C)cc4)s3)CC2)cc1OC`, the Potency result was “inactive”.
Take `CC(=O)c1c(C)[nH]c(C(=O)COC(=O)c2cccs2)c1C`: the Potency entry is “inactive”.
For the compound `Cc1ccc(C(=O)CC2(O)C(=O)N(CCc3ccccc3)c3ccc(Br)cc32)cc1` (stereo unspecified), the Potency entry is “inactive”.
As to `CC(=NNC(=O)c1ccncc1)c1ccc(Cl)c(Cl)c1`, the Potency entry is “inactive”.
As for `Cc1cccc(-n2c(SCC(N)=O)nc3c(c2=O)C2(CCCCC2)Cc2ccccc2-3)c1`, the Potency was 20.6 µM (active).
For `COc1ccccc1-c1sc2ccccc2c1-c1ccc(Br)nc1` the value was “inactive”; for `O=C(O)C1CCCN(S(=O)(=O)c2cccc3cccnc23)C1` (stereo unspecified), “inactive”; for `Cc1ccc(NC(=O)Cn2cnc3c(OCc4ccccc4)ncnc32)cc1C`, “inactive”.
For `COC(=O)c1cc2nc(-c3ccccc3)cc(C(F)(F)F)n2n1` the value was “inactive”; for `COc1ccc(C(=O)NCCc2ccc(S(N)(=O)=O)cc2)cc1OC`, “inactive”.
For `Cc1ccc(CN2CCC(CNC(=O)c3cnn(-c4ccc(C)cc4)c3C3CCN(C(=O)OC(C)(C)C)CC3)CC2)cc1` the value was “inactive”; for `N/C(=N\OC(=O)Nc1ccc(Cl)c(Cl)c1)c1ncc(C(F)(F)F)cc1Cl`, “inactive”.
In the case of `CCCCN1CC(COc2ccccc2)Oc2cccc(F)c2S1(=O)=O` (stereo unspecified), the Potency result is “inactive”.
For `CC1CCCCN1S(=O)(=O)c1ccc(C(=O)Nc2nnc(-c3cccs3)o2)cc1` (stereo unspecified), the Potency was 13 µM (active).
For `Oc1c(Cl)cc(Cl)c(Cl)c1Cc1c(O)c(Cl)cc(Cl)c1Cl` the value was 14.6 µM (active).
As to `Cc1ccc(C)c(N2CCN(C(=O)CN3C(=O)COc4ccc(S(=O)(=O)N5CCCCCC5)cc43)CC2)c1`, the Potency result is “inactive”.
Then `COc1ccc(NC(=O)CCN2CCN(CCO)CC2)cc1`, with “inactive”.
Take `COc1ccc(CC(=O)N/N=C(\C)c2ccccn2)cc1`: the Potency is 14.6 µM (active).
For `O=C(CNC1CCCCC1)NCC1(c2ccccc2)CCCC1` the value was “inactive”; for `CN(C)C(CNC(=O)c1cc2ccccc2o1)c1ccccc1` (stereo unspecified), “inactive”; for `CC(C)Cn1c(-c2ccc(S(=O)(=O)N3CCOCC3)cc2)csc1=Nc1cc(Cl)ccc1Cl`, “inactive”.
For `COc1ccc(N(C)C(=O)C2CCN(S(=O)(=O)c3cccc4nsnc34)CC2)cc1` the value was 8.2 µM (active).
For `Cc1ccc(-c2nc3ccccn3c2Nc2ccc(F)cc2)o1` the value was “inactive”; for `COc1ccc(OC)c(NC(=O)CSc2nc3ccccc3nc2N2CCCCC2)c1`, “inactive”.
As to `CC(=O)N1CCCc2cc(S(=O)(=O)N3CCCC(C(=O)N4CCN(c5cccc(Cl)c5)CC4)C3)ccc21` (stereo unspecified), the Potency is 7.31 µM (active).
